Values joined by “and” are separate entries in the source; they are usually repeats but may differ in a detail not shown here. Equal values may be shown once. Active and inactive are the calls of the source. Unless noted, how the calls were made is not given here.
Assays:
[1] = liver-stage malaria parasite growth inhibition, primary screen, cell-based, HepG2, luciferase luminescence, HepG2 viability (AID 624349; in the data active means parasite load remaining mostly below about 12%, no sharp cut-off; inactive means mostly above about 10%;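 further: 100% = mean of DMSO negative control wells on the same plate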); conditions: P. berghei liver stage in HepG2, luciferase luminescence, concentration not given here; parasite load remaining: stronger effect = lower value; viability: measured here: HepG2 viability without parasites
[2] = Cy5 fluorescence interference with SSB-bound oligo, artefact control for HCV NS3 helicase inhibitor project, biochemical, NIH Clinical Collection, E. coli SSB (AID 743268)
[3] = tested on: Hepatitis C virus NS3 helicase; test: HCV NS3 helicase inhibitors, primary screen, biochemical, fluorescence polarization, NIH Clinical Collection (AID 743270); conditions: NS3 helicase binding to Cy5-dT15 DNA, stronger effect = higher value, concentration not given here
[4] = molecular target: Single-stranded DNA-binding protein (Escherichia coli (strain K12)) (UniProt P0AGE0); test: E. coli SSB displacement from DNA, counter-screen for HCV NS3 helicase inhibitor project, biochemical, fluorescence polarization, NIH Clinical Collection (AID 743271; in the data active means inhibition above about 28%); conditions: stronger effect = higher value, concentration not given here
[5] = fluorescence interference in NS3h assay format, artefact control for HCV NS3 helicase inhibitor project, biochemical, NIH Clinical Collection (AID 743272); conditions: fluorescence interference counterscreen, stronger effect = lower value;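 further: HCV NS3 helicase with a Cy5 labelled single stranded DNA probe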
[6] = tested on: Neuropilin-2 / VEGF-C interaction (human); test: inhibitors of NRP2–VEGF-C binding, biochemical, microplate binding format, z-score (AID 743281); conditions: microplate NRP2/VEGF-C binding assay; stronger effect = lower value
[7] = stimulators of nuclear beta-catenin in C2C12, primary screen, imaging, WNT3A-conditioned medium, mouse C2C12, NPC library (AID 1117326; in the data active means nuclear beta-catenin stimulation mostly above about 4.2%, no sharp cut-off; inactive means mostly below about 10%); conditions: stronger effect = higher value
[8] = kinase inhibitors against Plasmodium liver-stage infection, cell-based, known kinase inhibitor set, luminescence, hepatoma host viability (AID 624392); conditions: Plasmodium liver stage in hepatoma cells, luciferase luminescence, concentration not given here; liver cell % of control: measured here: host liver cell viability; parasite % of control: stronger effect = lower value;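 further: infected cells incubated roughly two days before readout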
[9] = tested on: Hepatitis C virus NS3 helicase; test: HCV NS3 helicase inhibitors, primary screen, biochemical, fluorescence polarization, LOPAC1280 library (AID 687035; in the data active means inhibition above about 37%); conditions: Purified HCV NS3 helicase, Cy5-dT15 ssDNA binding fluorescence polarization; stronger effect = higher value; concentration not given here
[10] = Cy5 fluorescence quenching or enhancement artefacts, artefact control for HCV NS3 helicase inhibitor project, biochemical, LOPAC1280 (AID 687037); conditions: Cy5-DNA-NS3h complex fluorescence interference counterscreen

Cn1nnc2c(C(N)=O)ncn2c1=O
parasite load remaining [1]: 106% (inactive) and 19.4% (inactive) | viability [1]: 79.6% and 80.5% | fluorescence ratio [2]: 1.03 (inactive) | inhibition [3]: -5.94% (inactive) | inhibition [4]: -0.87% (inactive) | fluorescence ratio [5]: 0.9 (inactive) | z-score [6]: -0.72 (inactive) | nuclear beta-catenin stimulation ([7]; at 10 µM): -1.7% (inactive) | nuclear beta-catenin stimulation ([7]; stimulation, at 2 µM): 0%

CCCc1c(OCCCCc2nn[nH]n2)ccc(C(C)=O)c1O
parasite load remaining [1]: 103% (inactive) | viability [1]: 65.9% | fluorescence ratio [2]: 1.03 (inactive) | inhibition [3]: 5.15% (inactive) | inhibition [4]: -3.18% (inactive) | fluorescence ratio [5]: 0.98 (inactive) | z-score [6]: 0.174 (inactive) | nuclear beta-catenin stimulation ([7]; at 10 µM): 0.3% (inactive) | nuclear beta-catenin stimulation ([7]; stimulation, at 2 µM): 1.2%

COCCCC/C(=N\OCCN)c1ccc(C(F)(F)F)cc1
parasite load remaining [1]: 94.5% (inactive) | viability [1]: 63.8% | outcome [6]: inactive | nuclear beta-catenin stimulation ([7]; at 10 µM): 0.8% (inactive) | nuclear beta-catenin stimulation ([7]; stimulation, at 2 µM): 0.4%

CC(=O)Nc1ccc(CC(=O)O)cc1
parasite load remaining [1]: 119% (inactive) | viability [1]: 78.7% | fluorescence ratio [2]: 1.02 (inactive) | inhibition [3]: 0.4% (inactive) | inhibition [4]: -2.41% (inactive) | fluorescence ratio [5]: 0.93 (inactive) | z-score [6]: -0.00496 (inactive) | nuclear beta-catenin stimulation ([7]; at 10 µM): -0.2% (inactive) | nuclear beta-catenin stimulation ([7]; stimulation, at 2 µM): 0.4%

N#Cc1ccc(C(c2ccc(C#N)cc2)n2cncn2)cc1
parasite load remaining [1]: 127% (inactive) and 107% (inactive) and 48.7% (inactive) | viability [1]: 71.5% and 77.2% and 128% | fluorescence ratio [2]: 1 (inactive) | inhibition [3]: 2.77% (inactive) | inhibition [4]: -1.64% (inactive) | fluorescence ratio [5]: 0.97 (inactive) | z-score [6]: -0.196 (inactive) | nuclear beta-catenin stimulation ([7]; at 10 µM): -1.6% (inactive) | nuclear beta-catenin stimulation ([7]; stimulation, at 2 µM): 0%

COc1cc2c(N3CCN(C(=O)Nc4ccc(OC(C)C)cc4)CC3)ncnc2cc1OCCCN1CCCCC1
liver cell % of control [8]: 61.6% and 84.6% and 95.9% | parasite % of control [8]: 32.5% (inactive) and 57.6% (inactive) and 55.2% (inactive) | nuclear beta-catenin stimulation ([7]; at 10 µM): 1.7% (inactive) | nuclear beta-catenin stimulation ([7]; stimulation, at 2 µM): -1.8%

C[C@@H]1CN(CCCn2c3ccccc3c3ccccc32)C[C@H](C)N1
parasite load remaining [1]: 35.7% (inactive) | viability [1]: 37.6% | fluorescence ratio [2]: 0.94 (inactive) | inhibition [3]: -6.33% (inactive) | inhibition [4]: 1.18% (inactive) | fluorescence ratio [5]: 0.94 (inactive) | z-score [6]: -0.119 (inactive) | nuclear beta-catenin stimulation ([7]; at 10 µM): 6.5% (inactive) | nuclear beta-catenin stimulation ([7]; stimulation, at 2 µM): 4.9%

CN1CCN(C2=Nc3cc(F)ccc3Cc3ccccc32)CC1
parasite load remaining [1]: 91.4% (inactive) and 40.9% (inactive) | viability [1]: 62.6% and 67% | fluorescence ratio [2]: 0.91 (inactive) | inhibition [3]: -1.97% (inactive) | inhibition [4]: 1.97% (inactive) | fluorescence ratio [5]: 0.9 (inactive) | z-score [6]: -0.511 (inactive) | nuclear beta-catenin stimulation ([7]; at 10 µM): -1.1% (inactive) | nuclear beta-catenin stimulation ([7]; stimulation, at 2 µM): -3%

CCN1CC(CCN2CCOCC2)C(c2ccccc2)(c2ccccc2)C1=O (stereo not drawn)
parasite load remaining [1]: 66% (inactive) | viability [1]: 70.6% | fluorescence ratio [2]: 0.9 (inactive) | inhibition [3]: -8.95% (inactive) | inhibition [4]: 5.91% (inactive) | fluorescence ratio [5]: 0.88 (inactive) | z-score [6]: -0.0578 (inactive) | nuclear beta-catenin stimulation ([7]; at 10 µM): -1.3% (inactive) | nuclear beta-catenin stimulation ([7]; stimulation, at 2 µM): -3.1%

CN1CCN2c3ccccc3Cc3ccccc3C2C1 (stereo not drawn)
parasite load remaining [1]: 78.7% (inactive) and 106% (inactive) and 104% (inactive) | inhibition [9]: -3% (inactive) | fluorescence ratio (interference) [10]: 0.9 (inactive) | nuclear beta-catenin stimulation ([7]; at 10 µM): 0.3% (inactive) | nuclear beta-catenin stimulation ([7]; stimulation, at 2 µM): -0.9%

CC(C)(C)NC(=O)[C@@H]1CN(Cc2cccnc2)CCN1C[C@@H](O)C[C@@H](Cc1ccccc1)C(=O)N[C@H]1c2ccccc2C[C@H]1O
parasite load remaining [1]: 83.6% (inactive) | viability [1]: 71% | inhibition [3]: -1.19% (inactive) | inhibition [4]: 1.44% (inactive) | fluorescence ratio [5]: 1.02 (inactive) | z-score [6]: 0.687 (inactive) | nuclear beta-catenin stimulation ([7]; at 10 µM): 1.8% (inactive) | nuclear beta-catenin stimulation ([7]; stimulation, at 2 µM): 1.7%

Cc1[nH]cnc1CN1CCc2c(c3ccccc3n2C)C1=O
parasite load remaining [1]: 109% (inactive) | viability [1]: 87.6% | fluorescence ratio [2]: 0.99 (inactive) | inhibition [3]: -8.32% (inactive) | inhibition [4]: -4.72% (inactive) | fluorescence ratio [5]: 0.96 (inactive) | z-score [6]: 0.471 (inactive) | nuclear beta-catenin stimulation ([7]; at 10 µM): 1.1% (inactive) | nuclear beta-catenin stimulation ([7]; stimulation, at 2 µM): 1.4%

COC1=C(OC)C(=O)C(CCCCCCCCCCO)=C(C)C1=O
parasite load remaining [1]: 97.9% (inactive) and 55.5% (inactive) | viability [1]: 71.1% and 140% | fluorescence ratio [2]: 0.94 (inactive) | inhibition [3]: -2.77% (inactive) | inhibition [4]: 2.98% (inactive) | fluorescence ratio [5]: 0.94 (inactive) | z-score [6]: -0.18 (inactive) | nuclear beta-catenin stimulation ([7]; at 10 µM): -0.4% (inactive) | nuclear beta-catenin stimulation ([7]; stimulation, at 2 µM): -1.8%

CCOC(=O)OC(C)OC1=C(C(=O)Nc2ccccn2)N(C)S(=O)(=O)c2ccccc21 (stereo not drawn)
parasite load remaining [1]: 75.6% (inactive) and 16.2% (inactive) | viability [1]: 78.8% and 73% | fluorescence ratio [2]: 0.97 (inactive) | inhibition [3]: -2.84% (inactive) | inhibition [4]: -0.39% (inactive) | fluorescence ratio [5]: 0.96 (inactive) | z-score [6]: -0.884 (inactive) | nuclear beta-catenin stimulation ([7]; at 10 µM): 0.7% (inactive) | nuclear beta-catenin stimulation ([7]; stimulation, at 2 µM): -0.8%

COc1ccc(CCN(C)CCCC(C#N)(c2ccc(OC)c(OC)c2)C(C)C)cc1OC (stereo not drawn)
inhibition [9]: -3% (inactive) | fluorescence ratio (interference) [10]: 1 (inactive) | nuclear beta-catenin stimulation ([7]; at 10 µM): 0.2% (inactive) | nuclear beta-catenin stimulation ([7]; stimulation, at 2 µM): 0.5%

CC(C)NNC(=O)c1ccncc1
inhibition [9]: -3% (inactive) | fluorescence ratio (interference) [10]: 0.9 (inactive) | nuclear beta-catenin stimulation ([7]; at 10 µM): 2.3% (inactive) | nuclear beta-catenin stimulation ([7]; stimulation, at 2 µM): -0.3%

NC(Cc1ccc(Cl)cc1)C(=O)O (stereo not drawn)
inhibition [9]: -3% (inactive) | fluorescence ratio (interference) [10]: 1 (inactive) | nuclear beta-catenin stimulation ([7]; at 10 µM): 1.4% (inactive) | nuclear beta-catenin stimulation ([7]; stimulation, at 2 µM): 2.1%

CN(C)CCCN1c2ccccc2Sc2ccc(C(F)(F)F)cc21
inhibition [9]: -5% (inactive) | fluorescence ratio (interference) [10]: 1 (inactive) | nuclear beta-catenin stimulation ([7]; at 10 µM): 41.9% (active) | nuclear beta-catenin stimulation ([7]; stimulation, at 2 µM): 3.5%
